POLH inh – blocks human DNA polymerase eta activity | AID 588591 | recombinant Pol eta, fluorescent DNA replication assay | Potency, µM (doses to about 114 µM), without a hit: at the top dose activity change, negative = inhibition, hits mostly inhibitors | 390,000 compounds, 1.2% hits | Q9Y253; note: potency is the fitted concentration of half-maximal effect; % is set by controls: 0 for no effect and ±100 for the full control effect
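Pol eta at 10 nM preincubated with compounds 15 min at room temperature; reaction started with fluorescent substrate (50 nM final) and read kinetically at 0 and 10 min.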
12-LOX inh – inhibitors of human 12S-lipoxygenase ALOX12. purified 12hLO, xylenol orange hydroperoxide absorbance. Potency, µM (series often up to 108 µM), for the others: at the top dose activity change, negative = inhibition, usual class: inhibitors. 580,000 compounds, 1.1% hits. AID 1671190; note: potency is the fitted concentration of half-maximal effect; % is set by controls: 0 for no effect and ±100 for the full control effect
Target sequence (P18054 whole entry, looked up): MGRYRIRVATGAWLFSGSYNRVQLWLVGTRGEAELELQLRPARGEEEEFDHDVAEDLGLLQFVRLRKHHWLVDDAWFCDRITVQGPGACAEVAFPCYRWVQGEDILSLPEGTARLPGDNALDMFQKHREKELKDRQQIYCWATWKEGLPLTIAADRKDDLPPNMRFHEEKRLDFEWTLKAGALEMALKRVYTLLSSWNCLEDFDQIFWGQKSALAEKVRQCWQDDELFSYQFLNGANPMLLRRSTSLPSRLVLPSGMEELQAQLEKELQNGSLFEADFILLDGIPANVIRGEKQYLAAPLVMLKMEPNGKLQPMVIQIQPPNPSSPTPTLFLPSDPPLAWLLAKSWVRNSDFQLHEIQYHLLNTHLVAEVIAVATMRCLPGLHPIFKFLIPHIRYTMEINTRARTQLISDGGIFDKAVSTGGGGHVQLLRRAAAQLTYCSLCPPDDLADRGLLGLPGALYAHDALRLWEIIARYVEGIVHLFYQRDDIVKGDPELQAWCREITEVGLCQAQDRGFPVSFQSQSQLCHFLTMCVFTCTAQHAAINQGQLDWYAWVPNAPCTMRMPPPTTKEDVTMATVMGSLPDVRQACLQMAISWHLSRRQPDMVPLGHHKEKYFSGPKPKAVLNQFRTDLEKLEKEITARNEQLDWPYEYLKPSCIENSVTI
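Purified human 12hLO (150 nM final) in 25 mM Hepes, 0.01% Triton X-100, pH 7.0 was preincubated 15 min at room temperature with compound. Then 40 uM arachidonic acid was added, 30 min. Hydroperoxide was read by Fe-XO absorbance ratio 573/405 nm.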
Pol kappa inh – DNA polymerase kappa (human) inhibition. 400,000 compounds, 0.53% hits. Q9UBT6. purified Pol kappa, fluorescent DNA synthesis assay, 10 min. Potency, µM (series often up to 107 µM), inactives show at the highest dose activity, negative = inhibition, usual class: inhibitors. AID 588579; note: potency is the fitted concentration of half-maximal effect; % is set by controls: 0 for no effect and ±100 for the full control effect
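Fluorescent qHTS in 1536-well format: enzyme (10 nM) and compound sat 15 min at room temperature before 50 nM substrate (final) was added. Signal taken at 0 and 10 min; no-enzyme buffer wells were negative controls.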
Pol iota inh – blocks human DNA polymerase iota activity; Pol iota fluorescent replication assay, 10 min; Potency, µM (highest dose often 115 µM), for the others: top-dose activity, negative = inhibition, actives largely listed as inhibitors; 390,000 compounds, 1% hits; note: potency is the fitted concentration of half-maximal effect
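Pol iota at 10 nM preincubated 15 min with compounds at room temperature; reaction started with fluorescent substrate, 50 nM final. Fluorescence read kinetically at 0 and 10 min; buffer-only wells as negative control.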
POLB inh – blocks human DNA polymerase beta activity. P06746. 340,000 compounds, 1.3% hits. Pol beta primer extension/strand displacement, fluorescence kinetic. AID 485314. Potency, µM (titrated, usually from 114 µM), for the others: at the top dose activity change, negative = inhibition, usual class: inhibitors; note: potency is the fitted concentration of half-maximal effect; % is set by controls: 0 for no effect and ±100 for the full control effect
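Pol beta (10 nM) and compounds were preincubated 15 min at room temperature, then 50 nM substrate (final) started primer extension/strand displacement. Reads were taken at 0 and 10 min; concentration-response data were fitted to a four-parameter Hill equation.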
PI5P4K alpha inh – blocks human PI5P4K alpha kinase activity; PI5P4Kalpha enzyme, ADP-Glo luminescence, 60 min; active compounds read low; AID 652105; max response, %; 330,000 compounds, 1.2% hits; active = max response of -50% or lower; inconclusive = between -30% and -50%; inactive = -30% or higher; note: value at the top dose of about 77 µM; % is set by controls: 0 for no effect and ±100 for the full control effect
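ADP-Glo luminescence end-point after a 60 min room-temperature kinase reaction. PI5P4Kalpha and substrate in HEPES pH 7.4 buffer with EGTA, 0.1% CHAPS and 5% DMSO; ATP at 5 microM final.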
Numbers without * were called inactive; ? = inconclusive; / = not tested or not shown; ! = a repeat was not active; [ ] = remark or other dose. Hits are enriched below; roughly 2.9% of the tested compounds scored in any of these assays. Unless noted, calls come from the whole dose curve; as a rule, active = well fitted inhibition curve with a large enough effect; inconclusive = small, poorly fitted or top-dose-only effect, or another doubt; inactive = no such curve, though single readings can be large or run the other way.

SMILES	POLH inh	12-LOX inh	Pol kappa inh	Pol iota inh	POLB inh	PI5P4K alpha inh
O=C(O)CSc1cc(C(=O)c2cc(F)ccc2O)cn2c(=O)c3c(-c4ccccc4)csc3nc12	22µM*	?	?	?	?	?
Cc1csc(NC(=O)CSc2nc3[nH]c(=O)cc(O)c3s2)n1	28µM*	24%	-14%	8%	/	-13
O=C(Cn1c(-c2cscn2)nc2ccccc21)Nc1cccc(N2CCCC2=O)c1	/	1%	/	/	/	/
O=C(NC1CCNCC1)c1cc(C2CC2)nc2onc(C3CCCN3)c12 (configuration not stated)	/	0%[6.33 µM]	/	/	/	/
O=C(Cn1c(=O)oc2ccccc21)Nc1n[nH]c(=S)s1	-14%	-6%	-38%	27%	-10%	-79*
C[C@H](NC(=O)/C(C#N)=C/c1ccc(O)c(O)c1)c1ccccc1	22µM*	?	?	?	5%[57.1 µM]	/
O=C(O)c1ccccc1-c1c2ccc(=O)cc-2oc2cc(O)ccc12	/	/	27µM*	/	/	/
O=C(C1CCCC1)N1CCC2(CC1)NC(=O)N(c1ccccc1)N2	/	2.8µM*	/	/	/	/
Cc1cccc(NC(=S)NCCC(c2ccccc2)c2ccccc2)c1	-10%	35µM*	-8%	-3%	29%	-3
CCCCCCOc1ccc(-c2ccc(C#N)cn2)cc1	-7%	-4%	-16%	16%	-8%	/
COc1cc(OC)c2c(C)c(CC(=O)NCc3ccccc3OC)c(=O)oc2c1	28µM*	-17%	-5%	3%	-11%	/
Cc1cccc(NC(=O)Oc2ccc(Cl)c3cccnc23)c1	-22%	40µM*	/	/	/	3
COc1ccccc1S(=O)(=O)N(C)C[C@H]1Oc2cc(C#CCC3CCCC3)ccc2S(=O)(=O)N([C@H](C)CO)C[C@H]1C	-15%	20µM*	/	/	/	9
CC(=O)CCS(=O)(=O)c1ccc(Cc2ccc(S(=O)(=O)CCC(C)=O)cc2)cc1	/	2%	/	/	/	/
Cc1cccc(C(=O)Nc2nnc(S(=O)(=O)N3CCC(C)CC3)s2)c1	79µM*!	-5%	-7%	-6%	-6%	-15
O=C(Cc1cccs1)Nc1nnc(-c2ccc(F)cc2)s1	-7%	13%	-9%	12%	12%	0
O=C(Cn1nc(N2CCCCC2)c2ccccc2c1=O)Nc1ccc(Cl)cc1	/	0%	/	/	/	/
O=C(O)c1ccc(N/N=C/c2ccc(-c3ccc(Br)cc3)o2)cc1	-1%	?	-37%	?	?	-3
CN1/C(=C/C(=S)NC(=O)C2CCC2)C(C)(C)c2ccccc21	-25%	?	-24%	116%	2%	-11
CCn1c(-c2ccc(Br)cc2)cnc1SC(C)C(N)=O (configuration not stated)	/	-4%	/	/	/	/
O=C1CC(c2ccc(Cl)cc2)c2c(O)cc(O)cc2O1 (configuration not stated)	-18%	0%	-23%	64%	18%	-6
O=C(c1ccccc1F)N1CCc2nc(C3CC3)nc(-c3ccc(Cl)cc3)c2C1	/	45µM*	/	/	/	/
CCC(=O)Nc1cc2c(cc1C(=O)c1ccccc1)OCCO2	-8%	-14%	-7%	11%	79µM*	-5
CCOC(=O)/C=C1\NC(=O)CS1	-1%	464%	10%	-5%	-3%	-1
Cc1ccc(-c2ccc(/C=C3\SC(N4CCOCC4)=NC3=O)o2)cc1	?	35µM*	-18%	60%	-11%	13
SMILES	POLH inh	12-LOX inh	Pol kappa inh	Pol iota inh	POLB inh	PI5P4K alpha inh
COc1cc(Cl)c(NC2=CC(=O)C(=O)c3ccccc32)c(OC)c1	56µM*	-2%	-1%	?	/	-7
COc1cc(OC)cc(C(=O)N2CCC3(CC2)NC(=O)N(Cc2ccccc2)C3=O)c1	/	8%	/	/	/	/
CC(=O)c1ccc(OC(=O)c2nc(-c3ccccc3)oc2C)cc1	?	-27%	-15%	?	50µM*	?
COc1cccc(C(=O)Nc2c(NCC3CCCCC3)c3ccccc3oc2=O)c1	/	-11%	/	/	/	/
COc1ccc2nc(SC)c(C#N)cc2c1	-1%	1%	15%	89µM*	29%	1
COC(=O)CSc1nc(SC)nc2c1sc1nc(-c3ccco3)c3c(c12)CC(C)(C)OC3	-6%	3%	-8%	45%	/	-7
CC(=O)COc1ccc2c(c1C)O/C(=C\c1ccco1)C2=O	22µM*	?	?	?	45µM*	-12
Cc1ccc(C(=O)N/N=C/c2ccoc2)cc1C	?	7%	3%	3%	25µM*	?
CCN(CC)c1ccc(C(=O)NCc2ccc3c(c2)CCN3C(=O)c2ccc(F)cc2)cc1	79µM*	-19%	-12%[60.1 µM]	20%	3%	/
C/C(=N\NC(=O)c1ccc(NS(=O)(=O)c2cccs2)cc1)c1ccccc1	-11%	16%	-3%	-7%	26%	-53*
O=[N+]([O-])c1ccc(O)c(/C=N/NC(=S)Nc2ccc(Cl)cc2Cl)c1	-26%	?	?	?	-19%	-66*
CCCc1ccc(S(=O)(=O)N2CCN(CC(=O)NC(C)c3cccs3)CC2)cc1 (configuration not stated)	/	11%	/	/	/	/
Cc1c(Cl)cccc1NC(=S)Nc1ccccn1	?	?	3%	93%	3%	-6
N#C/C(C(=O)N1CCCCC1)=C1\Nc2ccccc2S1	-11%	0%	-28%	9%	28%	-14
COc1ccc2oc(=O)c(/C(C)=N/Nc3ccccc3)cc2c1	-1%	32µM*	-22%	?	-6%	-2
CN(C)C(=O)c1ccc(NC(=O)CSc2ccc3ccccc3n2)cc1	/	-26%	/	/	/	/
OC12CC3CC(C1)CC(NCc1cccc4ccccc14)(C3)C2	/	-66%	/	/	/	/
Cc1cc(C)c2nc(-c3ccccn3)cc(C(=O)Nc3cc(C)on3)c2c1	?	0%	-2%	?	-18%	-11
O=C(Nc1oc2ccccc2c(=O)c1-c1cccc(Cl)c1)c1cccs1	/	-11%	/	/	/	/
CC(C)C(Sc1nc(-c2ccccc2)cc(-c2ccccc2)c1C#N)C(=O)O (configuration not stated)	?	?	-4%	-15%	?	-3
CC1=Nc2ccccc2/C1=C/c1c(N)n2c(S(=O)(=O)C(C)C)nsc2nc1=O	?	-17%	-21%	50%	-16%	-76*
C(=C\n1nnc2ccccc21)/c1ccc[nH]1	50µM*	-13%	25µM*	?	/	-77*
CC(C)(C)C(=O)/C=c1/[nH]c(=O)/c(=C\c2ccccc2OC(F)(F)F)s1	/	31%	/	/	/	/
CCN(CC(=O)Nc1ccc(NC(C)=O)cc1)Cc1nc2ccccc2o1	/	79%	/	/	/	/
CCN1c2cc(C(=O)Nc3cccc(SC)c3)ccc2C(=O)N2CCCCCC21 (configuration not stated)	/	5%	/	/	/	/
O=S(=O)(Nc1nc2ccccc2nc1NCc1ccco1)c1ccc(Cl)cc1	?	7%	-4%	?	?	-1
